Legend:
Assay type in all cases: functional
[1] = tested on: Plasmodium falciparum; experiment: GSK_TCMDC: Inhibition of Plasmodium falciparum 3D7 in whole red blood cells, using parasite LDH activity as an index of growth. Test compounds present at 2uM
[2] = tested on: Plasmodium falciparum; experiment: GSK_TCMDC: Inhibition of Plasmodium falciparum Dd2 in whole red blood cells, using parasite LDH activity as an index of growth. Test compounds present at 2uM
[3] = tested on: HepG2; experiment: GSK_TCMDC: Percent inhibition of human HepG2 cell line. Test compounds present at 10uM.

| SMILES | Inhibition [1] | Inhibition [2] | Inhibition [3] |
| --- | --- | --- | --- |
| CCNc1cc(C)nc(Nc2ccc(NC(=O)Cc3ccc(OC)cc3)cc2)n1 | 100% | 47% | 30% |
| CCOc1ccc(C(C)NC(=O)c2ccc(OC)c(Br)c2)cc1OCC (centres undefined) | 100% | 100% | 9% |
| CCN(CC)CCCN1CCN(C(=O)c2cccc(-c3noc(C(F)(F)F)n3)c2)CC1 | 91% | 74% | 0% |
| COc1cc2c(cc1OC)C(c1ccc(Br)cc1)CN(C)CC2.Cl (centres undefined) | 86% | 0% | 8% |
| O=C(/C=C/c1ccc(Cl)cc1Cl)N1CCC(CCN2CCC(c3c[nH]c4ccccc34)CC2)CC1 | 98% | 37% | 94% |
| O=C(O)C(F)(F)F.O=S(=O)(NCCN1CCCC1)c1ccc(-c2cccc(CNCc3ccccc3)c2)s1 | 94% | 43% | 44% |
| Cc1cc(NC(=O)Nc2cccc(Cl)c2Cl)c2ccccc2n1 | 96% | 25% | 0% |
| CCC(CC)N1C(=O)C(c2ccccc2)(c2ccccc2)N=C1N.O=CO | 96% | 61% | 14% |
| O=C(Nc1cccc(-c2nn3ncccc3c2-c2ccnc(Nc3ccccc3)n2)c1)c1c(F)cccc1F | 98% | 96% | 51% |
| CC(=O)N1Cc2ccccc2C1=O | 97% | 0% | 10% |
| CC(C)Nc1nc(NCCc2c[nH]cn2)nc(NCc2ccc(Cl)c(Cl)c2)n1 | 88% | 0% | 0% |
| Cc1ccc(C(C(=O)Nc2ccc(N3CCNCC3)c(Cl)c2)c2ccccc2)cc1 (centres undefined) | 97% | 93% | 23% |
| COc1ccc(Cl)cc1NC(=O)Nc1cc(C)nc2ccccc12 | 100% | 99% | 10% |

Source: ChEMBL document CHEMBL1157539, “Thousands of chemical starting points for antimalarial lead identification” (Nature, 2010)
